Pf growth 96h = inhibits malaria parasite growth, 96 h; P. falciparum luciferase reporter growth, 96 h; Potency, µM (doses to about 28.7 µM), inactives show at the highest dose activity change, negative = inhibition, most hits filed as inhibitors; hit rate 6.9% among 320,000; AID 504834; further: on the % scale 0 is the no-effect control and ±100 the full control effect
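Cell-based qHTS: luciferase-tagged P. falciparum in erythrocytes (2% hematocrit, 0.05% parasitemia final) incubated with compounds for 96 hours, 37 C, 5% CO2; luciferase detection reagent then added and luminescence measured.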
Pf growth 48h = inhibits P. falciparum growth in the first generation, 48 h; P. falciparum luciferase growth in erythrocytes, 48 h; Potency, µM (titrated, usually from 28.7 µM), for inactives: at the highest dose activity change, negative = inhibition, actives largely listed as inhibitors; hit rate 5.9% among 310,000; AID 504832; further: on the % scale 0 is the no-effect control and ±100 the full control effect
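Read-out is firefly luciferase luminescence from an integrated reporter in P. falciparum, so falling signal marks reduced parasite growth. Infected erythrocytes were at 2% hematocrit and 0.1% parasitemia (final) in Albumax-supplemented RPMI 1640.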
SARS PLpro yeast = SARS-CoV PLP inhibition in yeast; S. cerevisiae expressing SARS-CoV PLpro, growth rescue; hit rate 0.19% among 330,000; Potency, µM (top dose mostly 32.9 µM), for the others: at the top dose activity, positive = growth rescue, usual class: activators; AID 485353; calls by dose curve; further: 0% is about no effect; nearly all actives have a fitted effect of over 55% in size
NS1 function inh = influenza NS1 inhibition | Potency, µM (highest dose often 46.1 µM), for the others: at the highest dose activity, positive = more growth | hit rate 0.4% among 270,000; calls by dose curve; further: actives are rising curves; nearly all actives have a fitted effect of over 50% in size
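In this qHTS, NS1 from influenza A is expressed in budding yeast, where it slows growth. Cells are switched from glucose to 2% galactose medium (pH 6.0, -URA), treated with compound, and growth recovery is read at OD600.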
* hit, by the source's call; ? = inconclusive; . = no result shown. Only some compounds are listed: those with a hit (about 10% of all), similar ones and a draw of the others. Unless noted, the call rests on the fitted dose curve; in most records, active means well fitted inhibition curve with a large enough effect; inconclusive means small, poorly fitted or top-dose-only effect, or another doubt; inactive means no such curve, though single readings can be large or run the other way. Potency means the concentration at half of the fitted maximal effect.

SMILES	Pf growth 96h	Pf growth 48h	SARS PLpro yeast	NS1 function inh
C[N+](C)(C)CC(=O)Nc1ccc(Cl)cc1C(=O)c1ccccc1	20%	12µM*	0%	.
O=C1c2ccccc2CCC12N=NCC2c1ccc(Cl)cc1 (stereo unspecified)	?	10µM*	-17%	-61%
CCOC(=O)CNC(=O)C1COc2ccccc2O1 (stereo unspecified)	31%	8%	0%	3%
Cc1cc2cc(C)c(NCCNC(=O)c3cccs3)nc2cc1C	?	?	0%	-4%
CC(C)(C)c1ccc(Cn2nnc3c(=O)[nH]c(C4CCCN(C(=O)Cc5cccs5)C4)nc32)cc1 (stereo unspecified)	5.2µM*	?	4%	?
CS(=O)(=O)NCCNc1ccc(C(F)(F)F)cc1[N+](=O)[O-]	3%	14%	-1%	4%
COC(=O)C1=C(c2ccc(F)cc2OCc2ccccc2)C[C@@H]2CC[C@H]1N2C(=O)NCCCOC(C)C	?	9.3µM*	-2%	.
CCc1cc(C(=O)c2ccc(Br)cc2)c(NC(=O)CN(CC)CC)s1	8.3µM*	5.9µM*	7%	-12%
O=C1/C(=C/c2ccncc2)SC(=S)N1Nc1ccccc1	9.3µM*	8.3µM*	-4%	3%
Cc1nn2c(nc(N3CCOCC3)c3ccccc32)c1C=C(C#N)C#N	23%	6%	12%	-6%
CCOC(=O)c1c(C)[nH]c(C)c1S(=O)(=O)NCCN1CCN(c2ccccc2F)CC1	0%	?	3%	-19%
O=C(O)/C=C\c1ccc[c]([Sb])c1	.	.	.	5%
Oc1ccc2ccccc2c1/C=N/Nc1nnc(-c2ncc[nH]2)c2ccccc12	.	2.6µM*	?	-228%
CC1=NN(c2ccc([N+](=O)[O-])cc2)C(=O)/C1=C\N(C)C	7.4µM*	21%	-82%	1%
Fc1cccc(CN(C2=NCCN2)c2c(Cl)cccc2Cl)c1	3%	12µM*	.	.
O=C(CN1C(=O)NC2(CCCC2)C1=O)OCCOc1ccc(Cl)cc1Cl	40%	43%	1%	.
CCCc1ccc(OCc2nc(-c3ccc(NC(=O)c4cccs4)cc3)no2)cc1	?	1.9µM*	-8%	-4%
COc1ccc(NC(=O)c2cc3n(n2)C(C(F)(F)F)CC(c2ccc4c(c2)OCO4)N3)cc1OC (stereo unspecified)	3.3µM*	3%	8%	-90%
Clc1ccc([C@H](Cn2ccnc2)OCc2csc3c(Cl)cccc23)c(Cl)c1	5.7µM*	?	.	.
COC(=O)C1=C(c2ccc(F)cc2OCc2ccccc2)C[C@@H]2CC[C@H]1N2C(=O)NCc1cc(C)oc1C(F)(F)F	.	.	-2%	.
CCN1C(=O)[C@@H]2[C@@H](c3ccc(-c4ccc(OC)cc4)c(OC)c3)N3CCCC[C@@]3(C(=O)OC)[C@@H]2C1=O	4.1µM*	2.9µM*	-5%	.
COc1ccc(-c2nc(CN3CCCCC3CCc3ccccn3)c(C)o2)cc1 (stereo unspecified)	?	?	1%	5%
COc1ccc(C(=O)c2c3ccc(C(F)(F)F)cc3[n+]([O-])n2CCCC(N)=O)cc1	?	?	1%	.
O=C(C1CCC(Cn2c(=S)[nH]c3ccccc3c2=O)CC1)N1CCN(c2ccccn2)CC1 (stereo unspecified)	12µM*	0%	-4%	.
Cc1ccc2nc(-c3ccccc3)cc(C(=O)N3CC(C)OC(C)C3)c2c1 (stereo unspecified)	?	10µM*	-3%	.
SMILES	Pf growth 96h	Pf growth 48h	SARS PLpro yeast	NS1 function inh
COc1ccc(S(=O)(=O)N2CCN(CC(=O)NC3CCCC3)CC2)cc1	?	-7%	14%	-3%
CC[N+](C)(CC)CCN1C(=O)c2ccccc2S1(=O)=O	.	.	.	-3%
CCCn1c(SCC(=O)N2c3ccccc3Sc3ccccc32)nc2ccccc21	3.7µM*	13µM*	-23%	18%
COc1ccc(-c2cc([C@H](O)C3CCCCN3)c3ccccc3n2)cc1 (stereo partly specified)	.	.	.	8%
C[N+]12CCC(CC1)C(C(O)(c1cccc(Cl)c1)c1cccc(Cl)c1)C2 (stereo unspecified)	2.9µM*	13µM*	0%	-4%
CCn1c(CNC(=O)C23CC4CC(CC(C4)C2)C3)nnc1SCC(=O)Nc1nnc(C)s1	7.4µM*	.	-1%	1%
COc1cccc(-c2nc3ccc(C(=O)N4CCCC(O)C4)cc3o2)c1 (stereo unspecified)	10µM*	1%	1%	-5%
Cc1ccc(S(=O)(=O)N2CCCNCC2)cc1	-6%	?	2%	4%
CCCCSC1=NN1c1nc(N)nc(C)c1CC	8.3µM*	.	27%	-5%
COC(=O)c1c(NC(=O)c2ccccc2)sc(C(=O)c2ccccc2)c1C	9.3µM*	?	1%	14%
COc1ccc(-c2cc(C(=O)N(C)CC(=O)Nc3cccc(F)c3)c3ccccc3n2)cc1	?	?	-6%	.
CCCOc1ccc(C(=O)Nc2ccc(C)cc2[N+](=O)[O-])cc1	1%	43%	15%	4%
C=CCOc1cccc(C2C(C(=O)c3cc4ccccc4o3)=C(O)C(=O)N2c2cc(C)on2)c1 (stereo unspecified)	?	?	1%	5%
CN(C)c1nc(NCc2ccccc2)nc(N/N=C/c2ccc(Br)cc2)n1	?	13µM*	-1%	7%
Fc1ccc(C(c2nnnn2Cc2ccccc2)N2CCSCC2)cc1 (stereo unspecified)	.	?	-18%	-32%
CCCC1CC(C(=O)NC(C(C)Cl)C2OC(SC)C(O)C(O)C2O)N(C)C1 (stereo unspecified)	0.0029µM*	0.083µM*	-10%	-11%
O=C(c1ccc(Cn2c(=S)[nH]c3cc4c(cc3c2=O)OCO4)cc1)N1CCN(c2ncccn2)CC1	?	12µM*	2%	15%
O=S(=O)(O)c1ccc(-c2nnc(-c3ccccn3)nc2-c2ccc(S(=O)(=O)O)o2)o1	.	.	.	-5%
COc1cccc(C2NC(=O)NC(O)(C(F)(F)F)C2C(=O)c2cccnc2)c1OC (stereo unspecified)	.	?	-1%	-1%
Cc1ccc(NC(=O)CSCC(=O)Nc2cc(Cl)ccc2N2CCN(C)CC2)cc1	?	13µM*	-1%	.
COc1ccc(-c2[nH]c(-c3cccc(OC)c3)nc2SCC(=O)NC2CCCC2)cc1	3.3µM*	-20%	1%	.
C#CCOC(=O)C[N+](C)(C)CC#Cc1ccccc1	?	3%	4%	.
CCOCCCNC(=O)c1ccc(N2CC3CC(C2)c2cccc(=O)n2C3)c(NC(=O)Nc2cccc(OC)c2)c1 (stereo unspecified)	-11%	?	-3%	6%
COc1ccc(C(CC(=O)N2CCOCC2)c2c(O)cc(OC)cc2OC)cc1 (stereo unspecified)	68%	39%	-2%	-5%
Cn1nc([N+](=O)[O-])nc1Oc1ccccc1F	13µM*	-1%	0%	3%
CCn1cc(C(=O)O)c(=O)c2cc(Br)ccc21	.	2.6µM*	0%	-61%
CC(NCc1ccc(-c2ccccc2)cc1)C(O)c1ccccc1 (stereo unspecified)	2.3µM*	2.9µM*	-32%	-16%

Screening data from PubChem.
